The nature of test [1]: Nuclear factor erythroid 2-related factor 2/antioxidant responsive element (Nrf2/ARE) small molecule agonists: qHTS cell viability counter screen in human keratinocytes (AID 1919968; active means well fitted curve in the direction sought with a large enough effect in the repeat runs; an effect the other way counts as inactive or inconclusive; further: nearly all actives have a fitted effect of over 55% in size). The method, boiled down:
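Viability counter-screen: KeratinoSens reporter cells, DMSO-delivered compounds, 23 h at 37 C, CellTiter-Fluor fluorescence.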

Test [2] is described as follows: Nuclear factor erythroid 2-related factor 2/antioxidant responsive element (Nrf2/ARE) small molecule agonists: luciferase reporter gene qHTS assay in human keratinocytes (AID 1919969). Further: nearly all actives have a fitted effect of over 35% in size. Further: potency means the concentration at half of the fitted maximal effect. In general terms: In a reporter assay the amount or activity of a reporter protein is the signal.
In test [3] the target is Gonadotropin-releasing hormone receptor (Homo sapiens) (UniProt P30968). The test is described as follows: Human gonadotropin-releasing hormone receptor (GnRHR) small molecule agonists, calcium flux assay in GnRHR-HEK293 cells (AID 1920063). Further: nearly all actives have a fitted effect of over 35% in size. Further: potency means the concentration at half of the fitted maximal effect. The method, boiled down:
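Tox21-format agonist screen using human GnRHR-expressing HEK293 cells and a fluorescent calcium dye; kinetic 3-min fluorescence reading after compound addition, 15-point concentration series run in triplicate.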
A general note: A change in cytosolic calcium serves as a functional read-out for many receptors and channels.

Test [4] concerns the target KiSS-1 receptor (Homo sapiens) (UniProt Q969F8). Description: Human kisspeptin (KISS1R) small molecule agonists, calcium flux assay in KISS1R-HEK293 cells (AID 1920064; active means well fitted curve in the direction sought with a large enough effect in the repeat runs; an effect the other way counts as inactive or inconclusive). The method, boiled down: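 Intracellular calcium mobilization in KISS1R-HEK293 cells was recorded by fluorescence (Ex/Em 480/540) for 3 min following compound addition to cells pre-loaded 1 h with calcium dye.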

Test [5] in a line: p53 small molecule agonists, cell-based qHTS assay with rat liver microsomes: qHTS cell viability counter screen (AID 1963580). Further: nearly all actives have a fitted effect of over 45% in size. The method, boiled down: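 In HCT-116 cells carrying a p53 response element-bla reporter, compounds were metabolically activated in situ by rat liver microsomes with NADPH over 16 h. Cell ATP content then served as the cytotoxicity measure.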
In general terms: Quantitative high-throughput screening tests each substance at several concentrations.

A short description of test [6]: p53 small molecule agonists, cell-based qHTS assay: qHTS cell viability counter screen (AID 1963581). Further: nearly all actives have a fitted effect of over 45% in size. The method, boiled down:
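Compounds are pinned onto HCT-116 p53RE-bla cells and left 16 h at 37 C. Following the reporter FRET read, ATP is quantified by CellTiter-Glo luminescence after 30 min at room temperature.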

In test [7] the target is 5-hydroxytryptamine receptor 2A (Homo sapiens) (UniProt P28223). Description: 5-hydroxytryptamine receptor 2A (HTR2A) small molecule antagonists, cell-based qHTS assay (AID 1963586). Further: nearly all actives have a fitted effect of over 45% in size. Further: potency means the concentration at half of the fitted maximal effect. The method, boiled down:
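Antagonist-mode intracellular calcium assay: DOI (4 nM) added after 5 min compound pre-incubation at room temperature to dye-loaded HTR2A-CHO cells. Fluorescence followed for 3 min, sampled every second.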

In test [8] the target is Muscarinic acetylcholine receptor M1 (Homo sapiens) (UniProt P11229). Description: Cholinergic receptor muscarinic 1 (CHRM1) small molecule antagonists, cell-based qHTS assay (AID 1963588). Further: nearly all actives have a fitted effect of over 40% in size. Further: potency means the concentration at half of the fitted maximal effect. The method, boiled down: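 CHRM1-CHO calcium-flux assay, antagonist mode. Cells were seeded 18 h, dye-loaded 1 h at 37 C and given compound for 5 min at RT, then acetylcholine was added at 50nM. FDSS fluorescence was read 3 min; 15 concentrations, three runs.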

The target is the same in test [9]. The test is described as follows: Cholinergic receptor muscarinic 1 (CHRM1) small molecule agonists, cell-based qHTS assay (AID 1963589). Further: nearly all actives have a fitted effect of over 35% in size. Further: potency means the concentration at half of the fitted maximal effect. The method, boiled down: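 Stable CHRM1-CHO cells (human receptor) were incubated 18 h, dye-loaded for 1 h at 37 C and exposed to test compounds for agonist activity, with calcium-dependent fluorescence followed kinetically.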

Test [10] deals with Beta-2 adrenergic receptor (Homo sapiens) (UniProt P07550). Description: Adrenergic beta2 receptor (ADRB2) small molecule antagonists, cell-based qHTS assay (AID 1963592). Further: series mostly up to about 92 µM; nearly all actives have a fitted effect of over 50% in size. The method, boiled down: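 Cells (CHO, stable ADRB2 overexpression) incubated 18-20hr at 37C; compounds added from DMSO; agonist mix (1nM isoproterenol, 100uM IBMX, 25uM Ro-20-1724) added; 0.5hr RT; d2-cAMP and anti-cAMP-cryptate added; 1hr RT; 665/615 nm read.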

The target in test [11] is D(2) dopamine receptor (Homo sapiens) (UniProt P14416). Description: Dopamine D2 receptor (DRD2) small molecule agonists, cell-based qHTS assay (AID 1963594). Further: nearly all actives have a fitted effect of over 35% in size. The method, boiled down:
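HEK293 cells stably expressing DRD2 were cultured 24 h at 37 C, then given Ro20-1724 (0.1 mM final) and compounds for 10 min at room temperature. NKH477 (200nM) was then added for 30 min. cAMP was read by HTRF.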

The target is the same in test [12]. The test is described as follows: Dopamine D2 receptor (DRD2) small molecule antagonists, cell-based qHTS assay (AID 1963595; active means well fitted inhibition curve with a large enough effect in the signal ratio in the repeat runs, with a control signal flat; the % refers to the signal ratio). The method, boiled down:
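Human DRD2 antagonist qHTS measuring cAMP by HTRF. The cells are exposed to compound for 10 min, then to NKH477 (200 nM) and quinpirole (12 nM) for 30 min at RT, with Ro20-1724 (0.1 mM) present throughout.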

The nature of test [13]: p53 small molecule agonists, cell-based qHTS assay with human liver microsomes: qHTS cell viability counter screen (AID 1963579). Further: nearly all actives have a fitted effect of over 45% in size. The method, boiled down: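 p53RE-bla cells, 4,000/well, dosed 5 hours after plating, with human liver microsomes (0.5 mg/mL final) plus NADPH (0.5 mg/mL final), 16 hours at 37 C. Viability read as CellTiter-Glo luminescence after 30 min at room temperature.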

Test [14] concerns the target 5-hydroxytryptamine receptor 2A (Homo sapiens) (UniProt P28223). Description: 5-hydroxytryptamine receptor 2A (HTR2A) small molecule agonists, cell-based qHTS assay (AID 1963587). Further: nearly all actives have a fitted effect of over 30% in size. Further: potency means the concentration at half of the fitted maximal effect. The method, boiled down:
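HTR2A-CHO cells, plated 18 h at 37 C/5% CO2, dye-loaded 1 h at 37 C; compounds in DMSO added by pin tool (agonist mode). Intracellular calcium flux read as kinetic fluorescence on FDSS over 2 min at 1 s intervals.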

The nature of test [15]: cAMP Responsive Elements (CRE) small molecule agonists, cell-based qHTS assay (AID 1963590). The method, boiled down: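 FRET-based beta-lactamase readout (LiveBLAzer B/G, 2 h RT) quantified CRE activation in HEK 293T CRE-bla cells after 3 h treatment with DMSO-dissolved compounds.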
Test [16] deals with Beta-2 adrenergic receptor (Homo sapiens) (UniProt P07550). Description: Adrenergic beta2 receptor (ADRB2) small molecule agonists, cell-based qHTS assay (AID 1963593).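 Further: CHO cells stably overexpressing human ADRB2.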 The method, boiled down: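 CHO cells stably over-expressing ADRB2 were plated overnight at 37C, then dosed with compounds plus a stimulation mix containing 100uM IBMX and 25uM Ro-20-1724 for 0.5hr at room temperature. cAMP was measured by HTRF competition, 1hr.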

Test [17] in a line: cAMP Responsive Elements (CRE) small molecule antagonists, cell-based qHTS assay (AID 1963591; active means well fitted inhibition curve with a large enough effect in the signal ratio in the repeat runs, not every such curve was filed as active; the % refers to the signal ratio). The method, boiled down:
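qHTS in CRE-bla HEK 293T cells: compound in DMSO, then 0.25 uM NKH477 (final), 3 h at 37 °C/5% CO2; beta-lactamase FRET read-out after 2 h substrate incubation.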

Test [18] in a line: G protein-coupled receptor (GPCR) small molecule agonists, calcium flux assay: HEK293 wild type cell line counter screen (AID 1920065). Further: potency means the concentration at half of the fitted maximal effect. The method, boiled down: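 In this agonist-mode screen, ATP is the positive control and DMSO the vehicle. Cells grow 18 h before a 1 h dye incubation at 37 C; signal is taken at Ex/Em 480/540 over 3 min.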
The nature of test [19]: p53 small molecule agonists, cell-based qHTS assay with rat liver microsomes (AID 1963578). The method, boiled down:
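p53RE-bla cells, 4,000/well, pre-incubated 5 h, then given compounds plus rat liver microsomes (0.5 mg/mL final) and NADPH (0.5 mg/mL final). Incubation 16 h at 37 C; beta-lactamase reporter read by LiveBLAzer fluorescence after 2 h at room temperature.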

Test [20] is described as follows: p53 small molecule agonists, cell-based qHTS assay (AID 1963582; active means well fitted activation curve with a large enough effect in the signal ratio in the repeat runs, not every such curve was filed as active; the % refers to the signal ratio). The method, boiled down: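 Agonist activity was scored from beta-lactamase FRET fluorescence in p53RE-bla cells treated 16 h at 37 C with compounds in DMSO, substrate incubation being 2 h at room temperature.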

The results in this text go back to PubChem BioAssay (Tox21).

A number with no mark means an inactive call. Inconclusive results are not listed. Calls of active or inactive are those of the source. Unless noted, the call rests on the fitted dose curve.
On the % scale 0 is the no-effect control and ±100 the full control effect.

Chain of Beta-2 adrenergic receptor (Homo sapiens) (P07550 whole entry, looked up): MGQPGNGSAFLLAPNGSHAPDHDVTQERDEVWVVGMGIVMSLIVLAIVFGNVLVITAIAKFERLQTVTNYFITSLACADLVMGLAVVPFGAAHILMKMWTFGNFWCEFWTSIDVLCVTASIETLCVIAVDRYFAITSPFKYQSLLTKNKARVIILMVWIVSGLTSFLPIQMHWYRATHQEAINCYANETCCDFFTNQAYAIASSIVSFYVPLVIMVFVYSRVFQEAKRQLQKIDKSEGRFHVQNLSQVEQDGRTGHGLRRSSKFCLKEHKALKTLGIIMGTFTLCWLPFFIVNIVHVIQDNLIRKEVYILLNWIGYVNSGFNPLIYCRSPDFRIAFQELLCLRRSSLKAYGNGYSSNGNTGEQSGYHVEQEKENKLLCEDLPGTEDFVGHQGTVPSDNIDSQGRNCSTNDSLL
Chain of KiSS-1 receptor (Homo sapiens) (Q969F8 whole entry, looked up): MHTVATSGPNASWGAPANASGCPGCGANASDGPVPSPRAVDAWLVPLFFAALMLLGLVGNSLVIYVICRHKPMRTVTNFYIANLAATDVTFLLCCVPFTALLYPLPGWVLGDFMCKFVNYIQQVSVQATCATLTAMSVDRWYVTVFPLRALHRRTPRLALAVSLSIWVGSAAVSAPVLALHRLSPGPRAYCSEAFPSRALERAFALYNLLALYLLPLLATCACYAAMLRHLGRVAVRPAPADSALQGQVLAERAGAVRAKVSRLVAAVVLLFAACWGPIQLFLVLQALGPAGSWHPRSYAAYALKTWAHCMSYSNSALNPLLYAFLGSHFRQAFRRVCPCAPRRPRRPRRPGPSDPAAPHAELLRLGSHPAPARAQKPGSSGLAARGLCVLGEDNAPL
Chain of Gonadotropin-releasing hormone receptor (Homo sapiens) (P30968 whole entry, looked up): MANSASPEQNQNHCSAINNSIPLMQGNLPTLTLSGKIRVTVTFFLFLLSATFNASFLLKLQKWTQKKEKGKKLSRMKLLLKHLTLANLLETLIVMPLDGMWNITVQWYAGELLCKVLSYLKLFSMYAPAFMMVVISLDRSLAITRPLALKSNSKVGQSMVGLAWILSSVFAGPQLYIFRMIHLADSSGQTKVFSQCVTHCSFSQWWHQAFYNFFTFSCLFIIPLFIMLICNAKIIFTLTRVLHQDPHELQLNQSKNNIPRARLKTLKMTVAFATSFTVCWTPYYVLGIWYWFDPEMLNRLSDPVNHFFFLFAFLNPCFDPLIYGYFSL
Chain of 5-hydroxytryptamine receptor 2A (Homo sapiens) (P28223 whole entry, looked up): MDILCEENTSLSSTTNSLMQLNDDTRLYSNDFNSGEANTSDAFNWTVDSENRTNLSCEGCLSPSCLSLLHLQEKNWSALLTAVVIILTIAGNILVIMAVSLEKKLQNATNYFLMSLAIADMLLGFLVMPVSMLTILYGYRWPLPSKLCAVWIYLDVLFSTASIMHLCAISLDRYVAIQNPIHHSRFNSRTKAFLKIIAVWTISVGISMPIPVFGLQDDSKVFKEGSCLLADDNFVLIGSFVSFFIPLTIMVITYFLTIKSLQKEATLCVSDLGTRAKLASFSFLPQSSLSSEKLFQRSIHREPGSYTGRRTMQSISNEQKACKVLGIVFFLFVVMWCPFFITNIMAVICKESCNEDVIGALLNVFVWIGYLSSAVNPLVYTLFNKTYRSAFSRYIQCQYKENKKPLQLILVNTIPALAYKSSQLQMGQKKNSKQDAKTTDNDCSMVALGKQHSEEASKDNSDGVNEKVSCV
Chain of D(2) dopamine receptor (Homo sapiens) (P14416 whole entry, looked up): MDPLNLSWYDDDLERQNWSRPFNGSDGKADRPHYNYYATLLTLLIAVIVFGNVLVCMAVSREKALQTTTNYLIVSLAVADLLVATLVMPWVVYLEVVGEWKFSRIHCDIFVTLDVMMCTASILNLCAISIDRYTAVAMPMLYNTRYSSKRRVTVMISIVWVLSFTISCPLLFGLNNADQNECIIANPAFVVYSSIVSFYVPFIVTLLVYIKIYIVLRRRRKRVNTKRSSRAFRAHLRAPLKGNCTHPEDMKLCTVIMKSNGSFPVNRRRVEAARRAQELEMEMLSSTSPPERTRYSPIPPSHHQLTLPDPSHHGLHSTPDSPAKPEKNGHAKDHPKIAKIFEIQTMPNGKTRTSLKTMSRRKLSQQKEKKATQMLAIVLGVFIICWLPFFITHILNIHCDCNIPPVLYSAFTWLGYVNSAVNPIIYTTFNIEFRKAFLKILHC
Chain of Muscarinic acetylcholine receptor M1 (Homo sapiens) (P11229 whole entry, looked up): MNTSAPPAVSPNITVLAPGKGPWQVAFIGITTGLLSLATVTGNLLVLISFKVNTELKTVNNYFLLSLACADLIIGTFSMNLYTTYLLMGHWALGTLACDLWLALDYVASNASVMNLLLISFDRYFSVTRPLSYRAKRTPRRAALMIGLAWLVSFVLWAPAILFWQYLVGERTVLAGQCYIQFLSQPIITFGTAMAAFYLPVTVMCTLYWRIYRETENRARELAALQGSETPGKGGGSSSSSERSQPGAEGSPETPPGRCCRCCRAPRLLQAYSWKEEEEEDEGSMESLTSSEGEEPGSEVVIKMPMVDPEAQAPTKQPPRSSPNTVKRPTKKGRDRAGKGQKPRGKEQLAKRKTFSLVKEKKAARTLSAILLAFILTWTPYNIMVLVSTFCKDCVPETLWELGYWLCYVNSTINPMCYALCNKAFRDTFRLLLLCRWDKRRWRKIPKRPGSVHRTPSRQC

Take `COC(=O)c1ccccc1OC`: the Potency entry in test [1], in test [2], in test [3], in test [4], in test [5] and in test [6] was “inactive” in each case. The Potency entry in test [7], in test [8], in [9], in test [10], in test [11] and in test [12] was “inactive” throughout.
`CC/C=C/CCCCCCCCCCOC(C)=O`: the Potency result in test [1], in test [2], in [3], in test [4], in [13] and in [5] was “inactive” each time. In addition, the Potency entry in test [6], in test [14], in test [8], in [9], in test [15] and in test [10] was “inactive” throughout. In addition, the Potency entry in [16], in [11] and in test [12] was “inactive” in each case.
For `Cc1ccccc1Br`, the Potency result in test [1], in test [2], in [3], in test [4], in [5] and in test [6] was “inactive” each time. The Potency entry in test [7], in test [14], in test [9], in test [15], in test [17] and in test [10] was “inactive” in each case. Besides, the Potency entry in [16] and in [12] was “inactive” in each case.
`CCCC/C=C/C=C\C=O`: the Potency entry in test [1], in [3], in test [18], in test [19], in test [13] and in test [5] was “inactive” in each case. The Potency result in test [6], in [20], in test [7], in [14], in [8] and in test [15] was “inactive” each time. Further, the Potency entry in test [10], in test [11] and in test [12] was “inactive” throughout. The Potency in test [2] was 61.1 µM (active).
Take `CC(C)(C)c1cc(O)c(C(C)(C)C)cc1O`: the Potency result in test [1], in test [19], in test [13], in test [5], in test [6] and in [15] was “inactive” throughout. The Potency entry in [17], in test [10], in test [16], in test [11] and in test [12] was “inactive” throughout. The Potency is 15.4 µM (active) in test [2]; 5.49 µM (active) in [3]; 34.7 µM (active) in [18]; 14.9 µM (active) in test [7]; 1.1 µM (active) in test [14]; 18.8 µM (active) in test [8]. For the same compound, the Potency in test [9] is 11 µM (active).
Turning to `N=C(N)N1CCc2ccccc2C1`, the results for the activity change, negative = cytotoxicity in test [1], in test [13] and in [5] were 2.9% [at 8.39 µM], -1.79% [at 5.99 µM] and 0.465% [at 5.99 µM], respectively. Further, in test [2], the activity, positive = activation is -4.04% [at 8.39 µM]. The activity change in test [3] was 0.504% [at 5.22 µM, hits give high values]. In addition, the activation was -0.218% [at 6.97 µM] in test [4]; -10.3% [at 7.02 µM] in [14]; 0.312% [at 6.97 µM] in test [9]; 0.166% [at 8.39 µM] in [15]; 9.27% [at 8.39 µM] in test [16]; 22% [at 8.39 µM] in [11]. Moreover, the activity, negative = inhibition in test [8] was -1.92% [at 5.58 µM]. For the same compound, the activity change, negative = inhibition in test [17] was -2.28% [at 8.39 µM]; in test [10], -8.55% [at 8.39 µM]; in test [12], 16.9% [at 8.38 µM].
`CN(C)CCN(C)CCO`: the Potency entry in test [1], in test [2], in test [3], in [4], in test [5] and in test [6] was “inactive” throughout. For the same compound, the Potency entry in test [14], in test [8], in test [9], in [17], in test [10] and in test [16] was “inactive” in each case. Besides, the Potency entry in [11] and in test [12] was “inactive” throughout. Moreover, the Potency in test [7] was 9.4 µM (active).
